# Compound activity: PubChem BioAssay, several laboratories
# sPLA2-III inh = Blocks human group III sPLA2 activity | Q9NZ20 | QFRET BODIPY PC-A2 liposome hydrolysis, fluorescence | inhibition, % at 12.2 µM | actives 0.56% (n = 370,000) | AID 743126;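 active = inhibition above mean plus 3 SD of compounds lying within the high and low control bounds, cut at about 19% in these data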;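 note: 0% = median of test compound wells and 100% = no enzyme DMSO wells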
# FAS-TE inh = blocks the thioesterase domain of human fatty acid synthase; inhibition, % at 15 µM; AID 602261; actives 0.67% (n = 360,000); recombinant FAS-TE, OMFH fluorogenic substrate, fluorescence endpoint; P49327;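 active = compounds whose normalised, plate-corrected inhibition of enzyme fluorescence in the single-dose primary screen is 50% or more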;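 note: 0% = DMSO with enzyme and 100% = substrate without enzyme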
# ADAM17 inh = inhibits human ADAM17; P78536; recombinant ADAM17, EDANS/DABCYL FRET peptide cleavage; inhibition, % at 6.95 µM; actives 0.83% (n = 370,000); AID 720648;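 active = inhibition above the mean of compounds lying between control limits plus 3 SD, set per campaign, cut at about 8.5% in these data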;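 note: 0% = DMSO-only wells as the low control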
# ADAM10 inh = inhibits human ADAM10. O14672. recombinant ADAM10, EDANS/DABCYL FRET peptide cleavage, 3 h. actives 0.62% (n = 370,000). AID 720582. inhibition, % at 7 µM;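 active = inhibition above a per-campaign cutoff equal to the mean of compounds falling between control-based bounds plus 3 SD, cut at about 20% in these data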;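 note: 0% = DMSO wells while the 100% control is not disclosed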
# Target sequence (O14672 214-748 limits assumed): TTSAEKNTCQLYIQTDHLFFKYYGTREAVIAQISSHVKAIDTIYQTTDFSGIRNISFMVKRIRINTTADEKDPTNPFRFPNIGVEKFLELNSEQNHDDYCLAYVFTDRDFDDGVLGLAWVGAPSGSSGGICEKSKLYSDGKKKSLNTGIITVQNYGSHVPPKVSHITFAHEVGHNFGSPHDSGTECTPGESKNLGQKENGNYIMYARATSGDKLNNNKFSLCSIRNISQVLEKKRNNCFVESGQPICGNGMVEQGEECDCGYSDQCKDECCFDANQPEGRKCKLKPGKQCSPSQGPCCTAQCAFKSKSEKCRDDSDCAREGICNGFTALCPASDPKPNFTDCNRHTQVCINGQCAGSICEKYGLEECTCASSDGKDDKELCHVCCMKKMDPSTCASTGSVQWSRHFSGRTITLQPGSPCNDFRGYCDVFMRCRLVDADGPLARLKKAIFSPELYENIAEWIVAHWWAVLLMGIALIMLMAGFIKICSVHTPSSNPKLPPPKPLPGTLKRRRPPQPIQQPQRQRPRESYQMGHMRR
# NR3A LBD binder = modulates the human NR3A ligand-binding domain; NR3A LBD differential scanning fluorimetry, Tm shift; 0% = protein alone, 100% = glycine-bound protein; Tm shift relative to glycine control, % at 25 µM; AID 1259313; actives 2.5% (n = 340,000);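 active = melting temperature shift of at least 10% of the positive control shift, at one fixed dose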
# FAS-TE inh conf = confirmation of human fatty acid synthase thioesterase inhibitors. shares compounds with FAS-TE inh. recombinant FAS-TE, OMFH fluorogenic substrate, fluorescence. inhibition, % at 15 µM. actives 45% (n = 2,300). AID 624325;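 active = compounds inhibiting the enzyme by at least 50% at 15 µM in any one of the replicates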;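 note: 0% = enzyme with DMSO only and 100% = wells lacking enzyme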
# * hit, by the source's call; i = inactive; / = not tested or not shown. This is a sample that favours compounds with a hit; in the whole collection about 4.3% have one here.
SMILES,sPLA2-III inh,FAS-TE inh,ADAM17 inh,ADAM10 inh,NR3A LBD binder,FAS-TE inh conf
CC(=O)c1ccc(OCC(O)COc2ccc(C(C)=O)cc2)cc1,0,-5,5,6,0,/
Cc1cccc(C)c1NC(=O)C(c1cccc2ccccc12)n1c(=O)c(-c2cc3ccccc3[nH]2)nc2ccccc21 (configuration not stated),-4,/,-13,-63,/,/
Cc1ccc(S(=O)(=O)N2[C@@H](c3ccc(C(C)(C)C)cc3)C(C(=O)O)=CC[C@H]2c2ccc(C(C)C)cc2)cc1,-33,76*,4,22*,-3,25
CC(C)Nc1ccc(C(CC(N)=O)NC(=O)c2ccc(Br)cc2)cc1[N+](=O)[O-] (configuration not stated),8,28,1,13,-7,/
Cc1cc(C(=O)O[C@@H]2CCC[C@@]3(C(=O)N(Cc4ccccc4)c4ccccc43)[C@H]2NC(=O)CCc2ccccc2)no1,5,/,4,12,/,/
CCN(C[C@H]1N[C@@](Cc2ccccc2)(C(=O)OC)[C@H]2C(=O)N(C)C(=O)[C@@H]12)S(=O)(=O)c1ccc(-c2ccccc2)cc1,-8,52*,1,7,1,33
CCc1nnc(NC(=O)c2nc(S(=O)(=O)Cc3cccc(C)c3)ncc2Cl)s1,1,0,0,-8,0,/
Cc1ccccc1NC(=O)Nc1cccs1,-3,-1,-4,3,-13,/
COc1ccc(NC2=Nc3ccccc3N3C2=Nc2c(c(C)nn2-c2ccc(C)cc2)C3c2cccnc2)cc1 (configuration not stated),1,70*,0,7,8,9
C#CCN1C(=O)[C@@](O)(c2cccn2C)c2cc(F)ccc21,5,/,3,-2,/,/
O=C1CC(c2cccc([N+](=O)[O-])c2)c2c(ccc3ccccc23)N1 (configuration not stated),-4,55*,0,-4,-19,49*
CCOC(=O)[C@H](Cc1ccccc1)NC(=O)[C@H]1C[C@@]2(N3CCCCC3)c3ccccc3N(C(=O)OC(C)(C)C)[C@H]2N1C(=O)OC(C)(C)C,3,/,5,12,/,/
O=C(c1cncnc1)N1CCC(n2nnc3ncccc32)CC1,2,/,0,-6,/,/
COC(=O)c1cc(C(=O)NCc2ccc3c(c2)OCO3)cc([N+](=O)[O-])c1,1,59*,-6,-3,0,71*
CC(C)C[C@@]12C(=O)N(c3cccc(Cl)c3)C(=O)N1[C@H](c1ccc(Cl)cc1)[C@@H]1C(=O)N(C3CCCCC3)C(=O)[C@@H]12,-6,90*,-3,-1,-5,28
COc1ccc(C(O)c2nc(-c3ccc(F)cc3OC)cs2)cc1 (configuration not stated),-19,17,2,7,/,/
Cc1nn(-c2ccccc2)c2sc(C(=O)NC3CCCCCCC3)cc12,16,/,-3,-20,/,/
Cc1ccc2cc3cc(C(=O)N4CCCCC4C)oc3nc2c1 (configuration not stated),-3,84*,-14,-33,0,61*
CCOc1cc(/C=N\Nc2nc(Nc3ccccc3)nc(N3CCOCC3)n2)ccc1OC(=O)c1ccco1,-2,72*,3,-3,5,17
O=C(NC1CCCCCCC1)c1cc([N+](=O)[O-])ccc1Cl,-3,66*,1,6,0,65*
O=C(CN1CC(c2ccccc2)CC1=O)N/N=C/c1cc(Br)ccc1O (configuration not stated),-28,69*,-29,-106,-4,85*
Fc1cccc(CNC2CCC23CCC(c2ccccc2)CC3)c1 (configuration not stated),1,/,1,1,/,/
Cc1ccc(S(=O)(=O)Nc2cccc(-c3ccc(N4CCCCCC4)nn3)c2)cc1,-33,59*,2,18,7,52*
Cc1ccc(C)c(NC(=O)c2ccc(CS(=O)(=O)Cc3ccccc3C)o2)c1,-13,/,6,-1,/,/
